From PubChem BioAssay (Tox21)
Inconclusive results are not listed. A number with no mark means an inactive call. Active and inactive are the calls of the source. Calls follow the shape of the dose curve; as a rule, active = well fitted cell-killing curve with a large enough effect in the repeat runs; inconclusive = weak or mixed curves; inactive = flat fitted curve, though single readings scatter.

Experiment: qHTS RealTime-Glo MT Cell Viability Assay in HepG2 cells - 8 hour (AID 1224873); also: nearly all actives have a fitted effect of over 55% in size
Settings: RealTime-Glo luminescence; series mostly up to 76.8 µM
Excerpt: National Center for Advancing Translational Sciences [NCATS]
NIH Chemical Genomics Center [NCGC]
U.S. Environmental Protection Agency [EPA]
National Institutes of Environmental Health Sciences [NIEHS]
National Toxicology Program [NTP]
U.S. Food and Drug Administration [FDA]
Measure of cell viability is critical in the cell-base assay. Analysis of cell viability is necessary for the characterization of cell responses to cytotoxic drugs and environmental stress. A RealTime-Glo MT Cell Viability Assay to monitor cell viability in real time of continues cell culture during 40 hours of compound treatment was used to screen Tox21 10K library compounds in HepG2 cells. The RealTime-Glo MT Cell Viability Assay is a nonlytic, homogeneous, bioluminescent method to measure cell viability in real time using a simple, plate-based method. The assay involves adding NanoLuc luciferase and a cell-permeant prosubstrate to cells in culture. Viable cells reduce the proprietary prosubstrate to generate a substrate for NanoLuc luciferase. This substrate diffuses from cells into the surrounding culture medium, where it is rapidly used by the NanoLuc Enzyme to produce a luminescent signal. The signal correlates with the number of viable cells, making the assay well suited for cytotoxicity studies.
Tox21 Assay Protocol Summary:
The mixture of HepG2 cell suspension and reagents were dispensed at 600cells/6 ul/well in 1536-well tissue culture treated black solid bottom plates using a Multidrop dispenser. After the assay plates were incubated at a 37 C/5% CO2 incubator for 5 hours, 23 nL of compounds dissolved in DMSO, positive and negative controls was transferred to the assay plate by a pintool work station. The plates were incubated at 37 C for 40 hours. The luminescence intensity were measured at 0h, 8h, 16h, 24h, 32h and 40h time points using ViewLux plate reader during compound treatment.
% is scaled to controls: 0 for no effect and ±100 for the full control effect.

| Compound | outcome | viability change, negative = cytotoxic |
| --- | --- | --- |
| CCC(C)OC(=O)N1CCCCC1CCO (stereo not given) | inactive |  |
| CCC(=O)Nc1cccc(N)c1 | inactive |  |
| NC(=O)CCCCC1CCSS1 (stereo not given) | inactive |  |
| COc1cc(C)cc(O)c1 | inactive |  |
| N#CCc1ccccc1[N+](=O)[O-] | inactive |  |
| CC1=CC(C)C(C=O)C(C)C1 (stereo not given) | inactive |  |
| O=C1C(CCS(=O)c2ccccc2)C(=O)N(c2ccccc2)N1c1ccccc1 (stereo not given) | inactive |  |
| CC(=O)OC(C)(C)C | inactive |  |
| C=C(C)C(=O)OCCCCCCCCCCCCCCCCCC |  | -0.392% [at 15.8 µM] |
| C=C(C)C(=O)NCCC[N+](C)(C)C | inactive |  |
| C=C(C)C1CC=C(C)C(O)C1 (stereo not given) | inactive |  |
| CCCCCCCCC=O | inactive |  |
| CC1=CCC2C(C1)C2(C)C (stereo not given) | inactive |  |
| CC(C)[N+](C)(C)CC(O)COc1cccc2ccccc12 (stereo not given) | inactive |  |
| CC(C)COC(=O)C(C)C | inactive |  |
| COC(=O)CCCCCCCCC(=O)OC | inactive |  |
| CCCOc1ccccc1-c1nc2n[nH]nc2c(=O)[nH]1 | inactive |  |
| C=CCn1c(=O)n([C@@H]2O[C@H](CO)[C@@H](O)[C@H]2O)c2nc(N)[nH]c(=O)c21 | inactive |  |
| O=C(O)/C=C/c1ccc(Cn2ccnc2)cc1 | inactive |  |
| C=CCOc1nc(OCC=C)nc(OCC=C)n1 | inactive |  |

| Compound | outcome | viability change, negative = cytotoxic |
| --- | --- | --- |
| CCCCC1CCCCC(=O)O1 (stereo not given) | inactive |  |
| O=C(O)c1ccccc1S | inactive |  |
| NC(CS)C(=O)O (stereo not given) | inactive |  |
| CC(C)=CCC/C(C)=C/C(=O)O | inactive |  |
| O=C(O)/C=C/c1ccc(/C=C/C(=O)O)cc1 | inactive |  |
| CC(C)CCCC(C)NCCC(C)C (stereo not given) | inactive |  |
| CCO[Si](CCCN=C=O)(OCC)OCC | inactive |  |
| CCN(CC)S(=O)(=O)c1ccc(C(=O)O)cc1 | inactive |  |
| O=c1[nH]c(=O)n([C@H]2O[C@H](CO)[C@@H](O)[C@@H]2O)cc1/C=C\Br | inactive |  |
| Nc1nc2c(ncn2CCC(CO)CO)c(=O)[nH]1 | inactive |  |
| CC(C)=CC(=O)O | inactive |  |
| C[N+](C)(C)CC[N+]1(C)Cc2c(Cl)c(Cl)c(Cl)c(Cl)c2C1 | inactive |  |
| CCCCc1ccc(N)cc1 | inactive |  |
| CC(C)CCOC(=O)CC(C)C | inactive |  |
| CC(O)CN(CCCN(C)C)CCCN(C)C (stereo not given) | inactive |  |
| CC(C)(O)c1ccccc1 | inactive |  |
| c1ccc2cnncc2c1 | inactive |  |
| COc1cccc(OC)c1 | inactive |  |
| CCCCCCCCCCCCI | inactive |  |
| Nc1nc(F)nc2c1ncn2[C@@H]1O[C@H](CO)[C@@H](O)[C@@H]1O | inactive |  |
